# Test results taken from PubChem BioAssay (NCATS).
# Results filed as inconclusive are left out. Calls of active or inactive are those of the source. The call rests on the fitted dose curve; in most records, active means well fitted curve in the direction sought with a large enough effect; inconclusive means small, poorly fitted or top-dose-only effect, or another doubt; inactive means no such curve, though single readings can be large; an effect the other way counts as inactive or inconclusive.
# Test: qHTS for Inhibitors of Plasmodium falciparum (DD2) proliferation (AID 504314);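 on activity, negative = inhibition: parasite DNA measured by SYBR Green fluorescence after red cell lysis; plate controls were DMSO vehicle for no effect and artemisinin wells for full effect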
# Details: P. falciparum Dd2 in erythrocytes, SYBR Green growth, 72 h; series mostly up to 1.12 µM; activity, negative = inhibition: at the top concentration
# In short: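 SYBR Green growth assay: 72 h compound exposure of infected red cells (2.5% hematocrit, 0.3% parasitemia), then lysis and overnight dye staining, fluorescence 485/535 nm. Values scaled between DMSO and 0.29 uM artemisinin controls.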
# Potency means the concentration at half of the fitted maximal effect.
SMILES,Potency,"activity, negative = inhibition"
CC1(C)O[C@@H](C(O)(c2cc(F)c(F)c(F)c2)c2cc(F)c(F)c(F)c2)[C@H](C(O)(c2cc(F)c(F)c(F)c2)c2cc(F)c(F)c(F)c2)O1,671 nM (active),
CC1(OC(=O)c2ccc(Cl)nc2)C(=O)C=C2C=C(C3CC3)OC=C2C1=O (centres undefined),,-4.03% [at 6.11 µM] (inactive)
COC(=O)C1=C(C(=O)OC)[C@@H]2N(C)c3ccc(OC)cc3[C@@]23C[C@@H](C(=O)OC)N=C3N1,,1.03% (inactive)
COCCN1C(=O)N(C)[C@@H](c2ccccc2)C(C(C)=O)=C1C,,-3.23% (inactive)
COCCN1C(=O)N[C@@H](c2cccc(C(F)(F)F)c2)C(C(=O)OC)=C1C,,1.44% (inactive)
COC/C=C/C1=CC2=CC(=O)C(C)(OC(=O)c3cnc4ccccc4n3)C(=O)C2=CN1C1CC1 (centres undefined),,3.93% (inactive)
CCN1C(=O)N[C@@H](c2ccco2)C(C(C)=O)=C1C,,0.441% (inactive)
CC[C@@H](C)CN1C(=O)N[C@@H](c2ccccc2)C(C(=O)OC)=C1C,,4.68% (inactive)
COCCN1C(=O)N[C@@H](c2cccc(F)c2)C(C(C)=O)=C1C,,-0.864% (inactive)
COC/C=C/C1=CC2=CC(=O)C(C)(OC(=O)c3cnc4ccccc4n3)C(=O)C2=CN1CCCOC(C)C (centres undefined),,-0.681% (inactive)
COC(=O)C1=C(C)N(Cc2ccccc2)C(=O)N[C@H]1CCc1ccccc1,,0.634% (inactive)
COC(=O)C1=C(C(=O)OC)[C@@H]2N(C)c3ccccc3[C@@]23C[C@@H](C(=O)OC)N(C(=O)CC(C)C)C3=N1,,0.221% (inactive)
C[C@H]1Cc2c(-c3ccccc3)nc3c(c2CO1)CN(C(=O)C1CC1)CC3,,-2.63% (inactive)
COC/C=C/C1=CC2=CC(=O)C(C)(OC(=O)c3cnc4ccccc4n3)C(=O)C2=CN1c1ccc(CO)cc1 (centres undefined),,2.24% (inactive)

# Test: qHTS for Inhibitors of Plasmodium falciparum (GB4) proliferation (AID 504315); further: nearly all actives have a fitted effect of over 50% in size;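 on activity change, negative = inhibition: 0% = DMSO vehicle and -100% = 0.29 µM artemisinin control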
# Details: P. falciparum GB4 in erythrocytes, SYBR Green DNA, 72 h; series mostly up to 6.7 µM; activity change, negative = inhibition: at the top concentration
# In short: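 Parasite growth measured as SYBR Green DNA fluorescence (ex 485, em 535 nm) after overnight lysis following 72 h culture at 37 °C, 0.3% parasitemia, 2.5% hematocrit. Values normalized against DMSO and 0.29 uM artemisinin controls, with plate-stack correction.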
SMILES,"activity change, negative = inhibition",Potency
Cc1ccc(S(=O)(=O)N[C@@H]2COC(=O)[C@@H](C)COC(=O)CC=C[C@H]2C)cc1,5.54% (inactive),
COC(=O)CCCC1=CC2=C(c3ccccc3)C(=O)C(C)(OC(=O)C3CCCC3)C(=O)C2=CN1CCc1ccccn1 (centres undefined),15.1% (inactive),
COC/C=C/C1=CC2=CC(=O)C(C)(OC(=O)c3cnc4ccccc4n3)C(=O)C2=CN1c1ccccc1 (centres undefined),3.43% (inactive),
CCCCc1nc2c(c3c1C[C@H](C)OC3)CN(C(=O)NCc1ccco1)CC2,,inactive
CCOC(=O)CN1C(=O)N[C@@H](c2cccs2)C(C(=O)OC)=C1C,7.97% (inactive),
COc1ccc(C2=CC3=C(Br)C(=O)C(C)(OC(=O)c4ccco4)C(=O)C3=CO2)cc1 (centres undefined),-9.43% (inactive),
CC1(OC(=O)C2CCCC2)C(=O)C=C2C=C(c3ccsc3)N(CCCCO)C=C2C1=O (centres undefined),,inactive
COc1cccc(CC(=O)N2CCc3nc(-c4ccccc4)c4c(c3C2)CO[C@@H](C)C4)c1,,inactive
COC(=O)[C@@H]1[C@H](CCc2ccccc2)NC(=O)N(Cc2ccccc2)[C@H]1C,-1.28% (inactive),
CC1(OC(=O)CCc2ccccc2)C(=O)C=C2C=C(c3ccc(C#N)cc3)N(CCN3CCOCC3)C=C2C1=O (centres undefined),7.36% (inactive),
COC(=O)C1=C(C)N(Cc2ccccc2)C(=O)N[C@H]1c1ccco1,-0.167% (inactive),
CC(C)CN1C=C2C(=O)C(C)(OC(=O)C3CCCC3)C(=O)C=C2C=C1c1ccsc1 (centres undefined),14.3% (inactive),
COC(=O)CCC(=O)OC1(C)C(=O)C2=CN(CC(C)C)C(c3ccc(OC)cc3)=CC2=C(Br)C1=O (centres undefined),-0.536% (inactive),
COC/C=C/C1=CC2=CC(=O)C(C)(OC(=O)c3cnc4ccccc4n3)C(=O)C2=CN1CCc1c[nH]c2ccccc12 (centres undefined),4.06% (inactive),
COC/C=C/C1=CC2=CC(=O)C(C)(OC(=O)c3cnc4ccccc4n3)C(=O)C2=CN1c1cccc(C#N)c1 (centres undefined),-1.12% (inactive),
COCCN1C=C2C(=O)C(C)(OC(=O)CCC(=O)OC)C(=O)C(Br)=C2C=C1c1ccc(OC)cc1 (centres undefined),0.145% (inactive),
CCCC[C@]12Cc3c(ccc4ccccc34)[C@H](O1)C1=C(O2)C(=O)c2ccccc2C1=O,,1690 nM (active)
COC(=O)N1C2=C(c3ccccc3[C@@H]1CC(=O)Nc1ccc3cc4ccccc4cc3c1)[C@@H]1C(=O)N(c3ccccc3)C(=O)[C@@H]1[C@H](C)C2,,1510 nM (active)
COC(=O)C1=C(C(=O)OC)[C@@H]2N(C)c3ccccc3[C@@]23C[C@@H](C(=O)OC)N(S(=O)(=O)c2ccc(C)cc2)C3=N1,5.37% (inactive),
COC(=O)CCC(=O)OC1(C)C(=O)C2=CN(CC3CC3)C(c3ccc(OC)cc3)=CC2=C(Br)C1=O (centres undefined),8.11% (inactive),

SMILES,"activity change, negative = inhibition",Potency
CCCCC1=CC2=CC(=O)C(C)(OC(=O)CC)C(=O)C2=CN1C1CCCCC1 (centres undefined),8.13% (inactive),
CCCCC1=CC2=CC(=O)C(C)(OC(=O)CC)C(=O)C2=CN1CCCOC(C)C (centres undefined),-8.97% (inactive),
COC(=O)C1=C(C(=O)OC)[C@@H]2N(C)c3ccccc3[C@@]23C[C@@H](C(=O)OC)N(C(C)=O)C3=N1,8.87% (inactive),
CCOC(=O)NN=C1C[C@@H](O)[C@@H](O)[C@@H]2[C@H]3C(=O)N([C@@H](C)c4ccccc4)C(=O)[C@@H]3CC[C@@H]12,-3.17% (inactive),
CC1(OC(=O)CCc2ccccc2)C(=O)C=C2C=C(c3ccc(C#N)cc3)N(CCc3ccccn3)C=C2C1=O (centres undefined),19% (inactive),
COC(=O)CCCC1=CC2=CC(=O)C(C)(OC(=O)c3cccs3)C(=O)C2=CN1c1ccc(CO)cc1 (centres undefined),5.28% (inactive),
CC1(C)O[C@@H](C(O)(c2cc(F)c(F)c(F)c2)c2cc(F)c(F)c(F)c2)[C@H](C(O)(c2cc(F)c(F)c(F)c2)c2cc(F)c(F)c(F)c2)O1,,953 nM (active)
CC1(OC(=O)c2ccc(Cl)nc2)C(=O)C=C2C=C(C3CC3)OC=C2C1=O (centres undefined),4.24% (inactive),
COC(=O)C1=C(C(=O)OC)[C@@H]2N(C)c3ccc(OC)cc3[C@@]23C[C@@H](C(=O)OC)N=C3N1,8.77% (inactive),
COCCN1C(=O)N(C)[C@@H](c2ccccc2)C(C(C)=O)=C1C,-4.79% (inactive),
COCCN1C(=O)N[C@@H](c2cccc(C(F)(F)F)c2)C(C(=O)OC)=C1C,-5.82% (inactive),
COC/C=C/C1=CC2=CC(=O)C(C)(OC(=O)c3cnc4ccccc4n3)C(=O)C2=CN1C1CC1 (centres undefined),6.77% (inactive),
CCN1C(=O)N[C@@H](c2ccco2)C(C(C)=O)=C1C,7.22% (inactive),
CC[C@@H](C)CN1C(=O)N[C@@H](c2ccccc2)C(C(=O)OC)=C1C,-7.81% (inactive),
COCCN1C(=O)N[C@@H](c2cccc(F)c2)C(C(C)=O)=C1C,11.7% (inactive),
COC/C=C/C1=CC2=CC(=O)C(C)(OC(=O)c3cnc4ccccc4n3)C(=O)C2=CN1CCCOC(C)C (centres undefined),0.0344% (inactive),
COC(=O)C1=C(C)N(Cc2ccccc2)C(=O)N[C@H]1CCc1ccccc1,-3.68% (inactive),
COC(=O)C1=C(C(=O)OC)[C@@H]2N(C)c3ccccc3[C@@]23C[C@@H](C(=O)OC)N(C(=O)CC(C)C)C3=N1,-3.21% (inactive),
C[C@H]1Cc2c(-c3ccccc3)nc3c(c2CO1)CN(C(=O)C1CC1)CC3,-8.03% (inactive),
COC/C=C/C1=CC2=CC(=O)C(C)(OC(=O)c3cnc4ccccc4n3)C(=O)C2=CN1c1ccc(CO)cc1 (centres undefined),8.16% (inactive),
